Inconclusive results are not listed. Active and inactive are the calls of the source. Calls follow the shape of the dose curve; as a rule, active = well fitted curve in the direction sought with a large enough effect; inconclusive = small, poorly fitted or top-dose-only effect, or another doubt; inactive = no such curve, though single readings can be large; an effect the other way counts as inactive or inconclusive.
Key:
[1] = MultiTox-Fluor Cytotoxicity Assay - LYMP1-002 - Dead Cells (AID 960);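 also: cells exposed to compound for 16 h at 37 °C; nearly all actives have a fitted effect of over 60% in size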
Outline: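 Concentration-dependent increases in membrane-leaked protease activity are quantified in LYMP1-002 cells after 16 hr treatment; values are normalized against DMSO and tetraoctylammonium bromide (15 uM) controls and AC50 derived by Hill modeling.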

[2] = MultiTox-Fluor Cytotoxicity Assay - LYMP1-003 - Dead Cells (AID 961);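 also: cells exposed to compound for 16 h at 37 °C; nearly all actives have a fitted effect of over 70% in size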
Outline: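 Human lymphoblastoid LYMP1-003 cells (2500/well) were treated with compounds for 16 hr at 37 C in complete medium. Dead-cell protease release was read by bis-AAF-R110 fluorescence (Ex/Em 485/520). AC50 came from Hill fits, normalized to DMSO and 15 uM tetraoctylammonium bromide.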

[3] = MultiTox-Fluor Cytotoxicity Assay - LYMP1-003 - Live Cells (AID 962);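 also: cells exposed to compound for 16 hours at 37 °C; cytotoxic hits lower the live-cell protease signal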
Outline: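 Human lymphoblastoid line LYMP1-003 in complete culture medium, treated 16 hr with titrated compounds. Viable cells quantified via cell-permeant GF-AFC substrate fluorescence; AC50 derived by Hill fitting.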

[4] = Cell Viability - LYMP1-003 - Assay at 24 hr (AID 963)
Outline: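 The lymphoblastoid line was treated with titrated compounds for 24 hours, and viable cell number estimated from luciferase-based ATP luminescence.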

[5] = Cell Viability - LYMP1-003 - Assay at 40 hr (AID 964); also: series mostly up to about 92 µM; nearly all actives have a fitted effect of over 60% in size
Outline: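 Acute toxicity is scored as a concentration-dependent loss of intracellular ATP in LYMP1-003 cells (2500/well, complete medium) after 40 hr at 37 C, measured by CellTiter-Glo luminescence; AC50 values derive from standard Hill modelling.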

[6] = Cell Viability - LYMP2-003 (AID 965);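 also: cells exposed to compounds for 24 h before reading; nearly all actives have a fitted effect of over 50% in size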
Outline: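 CellTiter-Glo luminescence quantified ATP loss after 24 h compound treatment of LYMP2-003 lymphoblastoid cells at 37 C. Titration series were fitted with the standard Hill equation to give AC50.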

[7] = Cell Viability - LYMP2-004 (AID 966); also: nearly all actives have a fitted effect of over 65% in size
Outline: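 Viable-cell number estimated from ATP luminescence (CellTiter-Glo) in 2500 human lymphoblastoid cells/well after 24 hr at 37 C with compound. AC50 fitted to the standard Hill equation.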

[8] = Cell Viability - LYMP2-005 (AID 967); also: series mostly up to about 92 µM
Outline: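 LYMP2-005 human lymphoblastoid cells (2500/well) were treated with compounds for 24 h at 37 C. Intracellular ATP was then measured by CellTiter-Glo luminescence after 30 min at room temperature. AC50 values came from Hill-equation fits of qHTS concentration-response data.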

[9] = Cell Viability - LYMP2-009 (AID 968); also: series mostly up to about 92 µM; nearly all actives have a fitted effect of over 55% in size
[10] = Cell Viability - LYMP2-011 (AID 969); also: nearly all actives have a fitted effect of over 60% in size
Outline: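 Cells seeded at 2500 per well rest 5 hr before compound addition, then incubate 24 hr at 37 C. CellTiter-Glo reagent is added for 30 min at room temperature before luminescence detection.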

Measured: outcome

Cc1cc(O)c2c(c1)C(=O)c1cccc(O)c1C2=O
inactive: all assays above
